Pf growth 48h = Primary qHTS for delayed death inhibitors of the malarial parasite plastid, 48 hour incubation. Potency, µM (highest dose often 28.7 µM), for the others: at the highest dose activity change, negative = inhibition, most hits filed as inhibitors. hit rate 5.9% among 310,000. AID 504832, 2011. P. falciparum luciferase growth in erythrocytes, 48 h
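A one-generation exposure of luciferase-tagged malaria parasites in RPMI 1640/Albumax erythrocyte culture, 37 C and 5% CO2. Inhibition is inferred from decreased luminescence after adding detection reagent.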
Pf growth 96h = Primary qHTS for delayed death inhibitors of the malarial parasite plastid, 96 hour incubation; P. falciparum luciferase reporter growth, 96 h; AID 504834, 2011; hit rate 6.9% among 320,000; Potency, µM (titrated, usually from 28.7 µM), for the others: at the highest dose activity change, negative = inhibition, usual class: inhibitors
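Readout is luminescence from an integrated firefly luciferase in P. falciparum. Red cells, 2% hematocrit and 0.05% parasitemia final, were cultured with compound through two parasite generations (96 hours) at 37 C, 5% CO2.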
AMA1-RON2 inh = qHTS for Inhibitors of AMA1-RON; Towards Development of Antimalarial Drug Lead: Primary Screen; Plasmodium falciparum AMA1 (3D7) - RON2 peptide interaction; AlphaScreen AMA1-biotinylated RON2 peptide binding; Potency, µM (series often up to 58.2 µM), for inactives: at the top dose activity change, negative = inhibition, actives largely listed as inhibitors; hit rate 0.2% among 360,000;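 further: 0% = vehicle wells and -100% = peptide control; nearly all actives have a fitted effect of over 45% in size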
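AMA1 (3D7) with his tag at 25 nM final met compounds first, then biotinylated RON2 peptide at 25 nM; detection used donor plus acceptor beads, 10 µg/mL apiece, read by AlphaScreen after 30 min at room temperature.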
HCV inhibitor = qHTS Assay for Inhibitors of Hepatitis C Virus (HCV). Huh7.5.1 HCVcc-Cre infection, luciferase reporter, 44 h. Potency, µM (top dose mostly 41.8 µM), for the others: at the top dose activity change, negative = inhibition, usual class: inhibitors. hit rate 3.4% among 340,000. AID 651820, 2012
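Luciferase read-out (15 sec integration) after a 15 min room-temperature substrate step quantifies HCVcc-Cre infection. Cells, 1,000 per well, had compound added 4 h post-plating, then virus at ~0.5 moi, and were cultured 44 h.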
The depositor's hits bear a star; u = inconclusive; x = no result given; [ ] = remark or other dose. This is a sample that favours compounds with a hit; in the whole collection about 11% have one here. The call rests on the fitted dose curve; in most records, active means well fitted curve in the direction sought with a large enough effect; inconclusive means small, poorly fitted or top-dose-only effect, or another doubt; inactive means no such curve, though single readings can be large; an effect the other way counts as inactive or inconclusive. Unless noted, on the % scale 0 is the no-effect control and ±100 the full control effect; potency means the concentration at half of the fitted maximal effect.

SMILES | Pf growth 48h | Pf growth 96h | AMA1-RON2 inh | HCV inhibitor
CCC(CO)Oc1cc(NCc2ccc(C(F)(F)F)cc2)c2ncn(C(C)C)c2c1 (stereo not drawn) | x | x | -4% | 11µM*
CCOC(=O)C1(C/C(C)=N/NC(N)=O)CC(C)OC1=O (stereo not drawn) | 23% | -11% | 19% | -6%
CCOC(=O)C(CCCCOc1ccc([N+](=O)[O-])cc1)C(=O)OCC | 16% | u | 17% | 9%
O=C(C[n+]1cc(-c2ccccc2)n2c1CCCCC2)c1ccc(Br)cc1 | 1.7µM* | 33% | -4% | u
CNC(=O)c1c(NC(=O)c2ccc(S(=O)(=O)N3CCCCC3)cc2)sc2c1CCN(C(C)C)C2 | 10µM* | 8.3µM* | -9% | -14%
O=C(NCc1ccccc1)Nc1cccn(Cc2ccccc2F)c1=O | 30% | -8% | -4% | -19%
COc1c(C)cc(C(=O)C2CCCN(C(=O)CCc3scnc3C)C2)cc1C (stereo not drawn) | -18% | 66% | -3% | 10µM*
O=C(Nc1nc(-c2ccccn2)cs1)c1ccc(S(=O)(=O)N2CCCCC2)cc1 | 3.3µM* | 2.3µM* | x | x
CC(C)C[C@H]1CN(CCCC[C@H]2CNC(=O)C(=O)N2CCC2CCCCC2)C(=O)C(=O)N1CCc1ccccc1 | x | x | 5% | x
COc1ccccc1NC(=O)c1ccc(NC(=O)COC(=O)C(C)C)cc1 | 7.4µM* | 6.6µM* | 6% | 15%
CCOc1ccc(NC(=O)OCCN2CCN(CCc3ccccc3)C(C)C2)cc1 (stereo not drawn) | x | x | -5% | 11µM*
Cc1ccc(O)c(-c2cc(-c3ccc(F)cc3)no2)c1 | 10µM* | u | -2% | 5%
CN(Cc1ccccc1)C(=O)c1[nH]cnc1C(=O)N[C@@H](CCCCNC(=O)OC(C)(C)C)C(=O)OC(C)(C)C | u | 8.3µM* | 113% | -5%
O=C(Nc1nnc(SCc2cccnc2)s1)C1CC(=O)N(c2ccccc2)C1 (stereo not drawn) | 4% | -23% | 8% | 15%
Cc1cc(C)nc(SC2=CS(=O)(=O)c3ccccc32)n1 | u | -25% | 8% | -33%
COCCN(Cc1ccccc1)C(=O)c1cc(-c2ccc(OC)c(OC)c2)nc2ccccc12 | 9.3µM* | u | 6% | u
CCOC(=O)C1CCN(C(=O)c2ccc3c(=O)n4nc(Nc5ccccc5OC)sc4nc3c2)CC1 | x | x | -3% | x
Cc1ccc(NC(=O)COc2ccc(C(=O)NCCc3ccccc3)cc2)cc1 | x | x | -10% | x
COCCN1Cc2cc3cc(C)ccc3nc2SC1=Nc1cccc(OC)c1 | 15µM* | 1% | 41% | -22%
COC(=O)C1=C(c2ccc3ccccc3c2)C[C@@H]2CC[C@H]1N2C(=O)N1CCC(O)CC1 | u | -12% | 2% | 2%
COC(=O)C/C=C/[C@@H](C)[C@@H](/C=N/O[C@@H](C)c1cn([C@H](CO)Cc2ccccc2)nn1)NS(=O)(=O)c1ccc(C)cc1 | u | 12µM* | x | -10%[8.37 µM]
COc1ccc(C(=O)C(CN2CCOCC2)c2ccccc2)cc1F (stereo not drawn) | 7% | -21% | 0% | u
Cc1cc(C2=NNC(=NC3CC3)SC2)c(C)n1-c1ccccc1F | u | u | 20% | 11µM*
Nc1nc(CN2CCN(c3ccccc3F)CC2)nc(N2CCCc3ccccc32)n1 | -29% | -2% | u | 7%
N/C(=N\OC(=O)c1ccc(Cl)cc1)c1ccc(Cl)cc1 | u | 2.6µM* | 7% | 0%
SMILES | Pf growth 48h | Pf growth 96h | AMA1-RON2 inh | HCV inhibitor
COc1ccc(N)c2c1C(=O)c1ccccc1C2=O | 79% | u | u | u
Cc1cc(C2=NNC(=NC3CCCCC3)SC2)c(C)n1-c1c(C)n(C)n(-c2ccccc2)c1=O | 6.6µM* | 13µM* | 51% | -27%
COc1ccc(-c2cc(-c3ccc(C)cc3)n[nH]2)c(O)c1 | u | 34% | 74% | u
CC1(Cc2ccc(S(C)(=O)=O)cc2)C(=O)Nc2ccc(Cl)cc21 (stereo not drawn) | x | x | 7% | x
COc1cc(C)nc(NC(=S)N(C)C(=O)c2ccccc2)n1 | u | -25% | -2% | u
CN(C)c1ccc(/C=N/N=C(N)N)cc1[N+](=O)[O-] | 2.1µM* | 281% | -4% | 1%
O=C1NC2=C(C(=O)CCC2)C(c2ccccc2[N+](=O)[O-])N1 (stereo not drawn) | 1% | 27% | 0% | 16%
Cc1ccccc1NC(=O)CCCC(=O)c1ccccc1 | u | u | 30% | 24%
